Screens (PubChem BioAssay)
The list is not random: actives were taken first. Their share in the collection is about 3.2%.
PGC1a acetyl inh = PGC1a acetylation modulation, inhibitor mode. U2OS PGC1a acetylation, AlphaScreen anti-acetyl-lysine; with virally co-expressed GCN5 acetyltransferase. inhibition, % at 15.6 µM. 350,000 tested, 0.17% active;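 active means every replicate shows inhibition of at least 40%; inconclusive means mean inhibition at least 40% but some replicate below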
GSIS activator = primary screen for activators of insulin secretion dependent on glucose, INS-1E cells, GLuc reporter luminescence; INS-1E GLuc reporter insulin secretion, 2-3 h; activation, % at 16.6 µM; 370,000 tested, 0.61% active;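 active means lowest replicate activation of at least 40%, so every replicate reaches that level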
rRNA inh HTS = inhibitors of bacterial rRNA selective over humanized ribosomes; E. coli WT GFP vs humanized-ribosome RFP mutants, fluorescence, 24 h; hits give low values; DMSO median 0, no signal -100; GFP signal change (wild-type ribosome), % (concentration not given with the values); 350,000 tested, 1.6% active; AID 720706;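 active means significant combined selectivity score with lowered wild-type GFP, culture density cut under 30%, mutant RFP and density less affected; inactive means any of these conditions unmet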
CaV13 FRET inh = Disruptors of the CACNA1D IQ motif to Ca2+-dependent inactivation inhibitor domain association, primary screening, Förster resonance energy transfer in intact living …; AID 743397; HEK cells, CFP/YFP FRET ICDI-IQ, plate reader, 10 min; percent FRET-ratio fall versus neutral wells; inhibition, % at 12.3 µM; 340,000 tested, 0.098% active;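 active means mean replicate inhibition of at least 30% and at least 1% of replicates passing that level; inconclusive means only one of the two criteria is met; inactive means neither criterion is met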
ERAP1 inh = ERAP1 (human) enzyme inhibition | Q9NZ08 | recombinant ERAP1, Leu-AMC fluorescence, 60 min | inhibition, % at 10.7 µM | 340,000 tested, 0.15% active | AID 652197;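 active means mean replicate inhibition of at least 30%, or all replicates individually reaching that 30% level; inactive means mean below 30% and not every replicate reaching it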
Target sequence (Q9NZ08 whole entry, looked up): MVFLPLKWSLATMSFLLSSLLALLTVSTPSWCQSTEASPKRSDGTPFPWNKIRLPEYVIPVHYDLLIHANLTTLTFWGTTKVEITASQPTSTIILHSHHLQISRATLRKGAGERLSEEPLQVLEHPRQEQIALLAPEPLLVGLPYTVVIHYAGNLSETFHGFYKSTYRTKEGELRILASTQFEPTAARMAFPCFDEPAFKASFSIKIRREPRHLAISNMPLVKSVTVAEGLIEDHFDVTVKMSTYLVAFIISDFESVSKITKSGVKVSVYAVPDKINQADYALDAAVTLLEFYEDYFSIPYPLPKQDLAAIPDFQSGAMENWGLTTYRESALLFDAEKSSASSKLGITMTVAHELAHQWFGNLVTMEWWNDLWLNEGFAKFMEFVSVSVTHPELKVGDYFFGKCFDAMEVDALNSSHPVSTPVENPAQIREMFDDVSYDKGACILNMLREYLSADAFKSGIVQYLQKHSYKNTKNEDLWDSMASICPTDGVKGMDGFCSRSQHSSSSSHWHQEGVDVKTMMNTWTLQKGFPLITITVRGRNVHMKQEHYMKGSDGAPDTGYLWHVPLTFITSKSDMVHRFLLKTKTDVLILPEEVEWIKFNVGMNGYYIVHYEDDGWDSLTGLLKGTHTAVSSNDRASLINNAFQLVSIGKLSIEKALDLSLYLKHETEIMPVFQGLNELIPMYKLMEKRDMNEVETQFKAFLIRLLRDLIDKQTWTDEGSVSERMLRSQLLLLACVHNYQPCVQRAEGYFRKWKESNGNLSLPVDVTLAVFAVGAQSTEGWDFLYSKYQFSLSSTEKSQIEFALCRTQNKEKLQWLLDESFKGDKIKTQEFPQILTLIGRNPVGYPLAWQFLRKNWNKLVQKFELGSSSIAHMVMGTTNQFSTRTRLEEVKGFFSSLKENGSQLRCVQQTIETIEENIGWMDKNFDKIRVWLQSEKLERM
DENV2 CPE rescue = protects cells from dengue virus 2 cytopathic effect. DENV2-infected cells, cytopathic effect rescue, plate reader. CPE inhibition, % at 9.99 µM. 350,000 tested, 1.7% active; in the data active means CPE inhibition above about 20%, passing the limit was not always enough; inconclusive means no clear call, values can overlap the other calls; tested in BHK-21 cells
Numbers stand for hits; ! = a repeat was not active.

`C[C@@H]1CN([C@@H](C)CO)C(=O)c2cc(C3=CCCC3)cnc2O[C@@H]1CN(C)C(=O)c1ccccn1` gave PGC1a acetyl inh inactive, GSIS activator inactive, rRNA inh HTS inactive and DENV2 CPE rescue inactive.
For Cn1c(C(=O)N2CCN(C(=O)c3ccco3)CC2)cc2c(=O)n3ccccc3nc21 the results were PGC1a acetyl inh inactive and CaV13 FRET inh inactive.
Screening Cc1cccc(N2CC(C(=O)Nc3cccc(S(=O)(=O)N4CCCCC4)c3)CC2=O)c1C (stereo unspecified) returned PGC1a acetyl inh inactive, GSIS activator inactive, rRNA inh HTS -25, CaV13 FRET inh inactive, ERAP1 inh inactive and DENV2 CPE rescue inactive.
CC(C)OC(=O)c1c(F)c(F)c(N2CCOCC2)c(F)c1F was read as PGC1a acetyl inh 57.4 and CaV13 FRET inh inactive.
Screening COc1ccc(NC(=O)N2[C@@H]3CNC[C@H]2C3c2ccc(-c3ccc(C)cc3)cc2)cc1 (stereo partly specified) returned GSIS activator inactive, rRNA inh HTS inactive, ERAP1 inh inactive and DENV2 CPE rescue 33!.
`CCCNC(=O)N1[C@@H](CO)[C@H](c2ccccc2)[C@@H]1CNC(=O)c1cccc(F)c1` gave PGC1a acetyl inh inactive, GSIS activator inactive, rRNA inh HTS inactive, ERAP1 inh inactive and DENV2 CPE rescue inactive.
For Cc1cc([N+](=O)[O-])cc2ncccc12 the results were PGC1a acetyl inh inactive, GSIS activator 86.4 and CaV13 FRET inh inactive.
Screening CC(C)C[C@H]1CNC(=S)N1C[C@H]1CCCN1C[C@H](CC(C)C)N1C[C@H](Cc2ccc(O)cc2)N(CCc2ccccc2)C1=S returned PGC1a acetyl inh inactive, GSIS activator inactive, rRNA inh HTS inactive, CaV13 FRET inh inactive, ERAP1 inh inactive and DENV2 CPE rescue 39.
For O=C(Cc1ccncc1)NCC[C@@H]1CC[C@H](NC(=O)C2CC2)[C@H](CO)O1 the results were PGC1a acetyl inh inactive, GSIS activator inactive, rRNA inh HTS inactive, ERAP1 inh inactive and DENV2 CPE rescue inactive.
`CCC(=O)Nc1ccc(NC(=S)NC(=O)c2oc3ccccc3c2C)cc1` gave PGC1a acetyl inh inactive, GSIS activator 60.3 and CaV13 FRET inh inactive.
For CCn1cc(/C=C(\NC(=O)c2ccccc2OC)C(=O)NCCN2CCOCC2)c2ccccc21 the results were GSIS activator inactive, rRNA inh HTS inactive, CaV13 FRET inh inactive, ERAP1 inh inactive and DENV2 CPE rescue 21.6.
Screening CCc1cccc(-n2c(C)cc(O)cc2=O)c1 returned GSIS activator inactive, rRNA inh HTS inactive, CaV13 FRET inh inactive, ERAP1 inh inactive and DENV2 CPE rescue 61.2.
`O=C(C[C@H]1CC[C@@H]2[C@H](COC[C@H](O)CN2Cc2ccc(F)cc2)O1)NCc1ccncn1` gave PGC1a acetyl inh inactive, GSIS activator inactive, rRNA inh HTS inactive, ERAP1 inh inactive and DENV2 CPE rescue 26.7.
`Cc1ccc(S(=O)(=O)Nc2c3ccccc3nc(=O)n2-c2ccccc2)cc1` gave PGC1a acetyl inh inactive and GSIS activator 58.9.
For NC(c1csc(NC(=O)Nc2cccc(Cl)c2)n1)C1CCCCC1 (stereo unspecified) the results were PGC1a acetyl inh inactive, GSIS activator inactive, rRNA inh HTS inactive, CaV13 FRET inh inactive, ERAP1 inh inactive and DENV2 CPE rescue 112.
CC(OC(=O)C1COc2ccccc2O1)C(=O)N(C)c1ccccc1 (stereo unspecified) was read as PGC1a acetyl inh inactive, GSIS activator inactive, rRNA inh HTS inactive, CaV13 FRET inh inactive, ERAP1 inh inactive and DENV2 CPE rescue inactive.
COCC(=O)Nc1ccc2c(c1)C(=O)N(C)C[C@H](OC)[C@@H](C)CN(CC1CCCCC1)[C@@H](C)CO2 was read as PGC1a acetyl inh inactive, GSIS activator inactive, rRNA inh HTS inactive and ERAP1 inh inactive.
COc1ccc(NC(=O)N(C)C[C@H]2Oc3ccc(NC(=O)NC4CCCCC4)cc3CC(=O)N([C@H](C)CO)C[C@@H]2C)cc1 was read as PGC1a acetyl inh inactive, GSIS activator inactive, rRNA inh HTS inactive, ERAP1 inh inactive and DENV2 CPE rescue inactive.
`O=C(COC(=O)Cc1c[nH]c2ccccc12)Nc1cccc2ccccc12` gave GSIS activator inactive and CaV13 FRET inh inactive.
For CCOc1ccc(C(=O)NC(=S)Nc2ccc(NC(=O)c3ccco3)cc2)cc1[N+](=O)[O-] the results were GSIS activator 43.1 and CaV13 FRET inh inactive.
CCN1[C@@H]2c3ccc(-c4cccc(OC)c4)c(=O)n3C[C@H]1[C@H](CO)[C@H]2C(=O)N(C)C was read as GSIS activator inactive, rRNA inh HTS inactive, ERAP1 inh inactive and DENV2 CPE rescue inactive.
Screening CCC(C)N(C(=O)CSc1nncn1C)C1CCS(=O)(=O)C1 (stereo unspecified) returned PGC1a acetyl inh inactive, GSIS activator 102.4, rRNA inh HTS inactive, CaV13 FRET inh inactive, ERAP1 inh inactive and DENV2 CPE rescue inactive.
`CCN(CC)S(=O)(=O)c1ccc2[nH]c(=O)cc(C(=O)NCC(c3ccco3)N3CCCC3)c2c1` (stereo unspecified) gave PGC1a acetyl inh inactive, GSIS activator inactive, rRNA inh HTS inactive, CaV13 FRET inh inactive, ERAP1 inh inactive and DENV2 CPE rescue 26.7.
Screening C[C@H]1CN([C@@H](C)CO)C(=O)c2cc(C#CCN(C)C)cnc2O[C@H]1CN(C)Cc1ccc(F)cc1 returned PGC1a acetyl inh inactive, GSIS activator inactive, rRNA inh HTS inactive, ERAP1 inh inactive and DENV2 CPE rescue 32.1.
For CCOC(=O)CC1(c2ccc(OC)c(OC)c2)C(=O)c2ccccc2C1=O the results were PGC1a acetyl inh inactive, GSIS activator inactive, rRNA inh HTS -27, CaV13 FRET inh inactive, ERAP1 inh inactive and DENV2 CPE rescue inactive.
For O=C(NC1CCCCC1)N1CC(=O)N2[C@H](CO)[C@H](c3ccc(/C=C/c4ccccc4)cc3)[C@H]2C1 the results were PGC1a acetyl inh inactive, GSIS activator inactive, rRNA inh HTS inactive, ERAP1 inh inactive and DENV2 CPE rescue inactive.
For C[C@H]1CN([C@@H](C)CO)C(=O)c2cc(C#CCN(C)C)cnc2O[C@@H]1CN(C)C(=O)c1ccc(F)cc1 the results were PGC1a acetyl inh inactive, GSIS activator inactive, rRNA inh HTS inactive, ERAP1 inh inactive and DENV2 CPE rescue inactive.
C[C@@H]1CN([C@H](C)CO)S(=O)(=O)c2ccc(C3=CCCC3)cc2O[C@H]1CN(C)C(=O)c1cnccn1 was read as PGC1a acetyl inh inactive, GSIS activator inactive and rRNA inh HTS inactive.
CNC[C@H]1Oc2c(NC(=O)NC3CCCCC3)cccc2C(=O)N([C@@H](C)CO)C[C@@H]1C was read as PGC1a acetyl inh inactive, GSIS activator inactive and rRNA inh HTS inactive.
`O=C(NCC[C@H]1CC[C@@H](NS(=O)(=O)c2ccccc2)[C@@H](CO)O1)c1ccc2c(c1)OCO2` gave PGC1a acetyl inh inactive, GSIS activator inactive, rRNA inh HTS inactive, ERAP1 inh inactive and DENV2 CPE rescue inactive.
